# Measurements as given in article PMC7862700, “An all-to-all approach to the identification of sequence-specific readers for epigenetic DNA modifications on cytosine”.
# How the values were obtained:
# Test in all cases: DAPPL (digital affinity profiling via proximity ligation, sequencing); 10 mM Tris-HCl pH 7.5, 50 mM NaCl, 1 mM DTT, 4% glycerol, room temperature, 30 min; GST-TFs on glutathione beads, 16-mer random dsDNA library, 0.1% formaldehyde crosslink after washing; high values mean tight binding
# [1] = target: T1, FLI1 (Homo sapiens, UniProt Q01543 1-452); conditions: protein: recombinant; tags: N-terminal GST; dsDNA, one strand shown
# T1 sequence: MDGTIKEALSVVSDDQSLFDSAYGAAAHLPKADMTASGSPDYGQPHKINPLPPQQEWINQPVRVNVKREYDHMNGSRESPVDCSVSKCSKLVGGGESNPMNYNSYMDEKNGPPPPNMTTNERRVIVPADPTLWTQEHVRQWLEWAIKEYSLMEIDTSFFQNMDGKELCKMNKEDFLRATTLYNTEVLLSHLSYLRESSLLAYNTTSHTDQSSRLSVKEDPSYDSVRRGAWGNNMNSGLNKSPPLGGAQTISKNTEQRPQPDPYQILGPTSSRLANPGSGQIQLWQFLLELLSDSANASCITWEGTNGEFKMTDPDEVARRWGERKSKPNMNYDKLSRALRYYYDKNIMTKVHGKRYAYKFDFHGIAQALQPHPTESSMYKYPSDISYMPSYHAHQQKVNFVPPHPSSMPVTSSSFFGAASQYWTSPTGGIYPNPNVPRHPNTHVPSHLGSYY
# Procedure, shortened: (§1)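 In yeast, human transcription factors were expressed with a GST fusion, then pulled down on glutathione beads and given DNA barcodes. Pooled with a tag-only sample, they were exposed to 200 nmole of a 16-mer random double-stranded DNA library (Tris/NaCl/DTT/glycerol buffer, room temperature, 30 min), washed, crosslinked with 0.1% formaldehyde, proximity-ligated using BsaI/T4 ligase for 1 h at 37 °C, PCR-amplified and read on an Illumina NextSeq500. Each hexamer's frequency of reads for a factor, divided by the matching frequency for the tag-only sample, gives the binding signal.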
# [2] = target: T2, ELK1 (Homo sapiens, UniProt P19419 1-428); conditions: protein: recombinant; tags: N-terminal GST; dsDNA, one strand shown
# T2 sequence: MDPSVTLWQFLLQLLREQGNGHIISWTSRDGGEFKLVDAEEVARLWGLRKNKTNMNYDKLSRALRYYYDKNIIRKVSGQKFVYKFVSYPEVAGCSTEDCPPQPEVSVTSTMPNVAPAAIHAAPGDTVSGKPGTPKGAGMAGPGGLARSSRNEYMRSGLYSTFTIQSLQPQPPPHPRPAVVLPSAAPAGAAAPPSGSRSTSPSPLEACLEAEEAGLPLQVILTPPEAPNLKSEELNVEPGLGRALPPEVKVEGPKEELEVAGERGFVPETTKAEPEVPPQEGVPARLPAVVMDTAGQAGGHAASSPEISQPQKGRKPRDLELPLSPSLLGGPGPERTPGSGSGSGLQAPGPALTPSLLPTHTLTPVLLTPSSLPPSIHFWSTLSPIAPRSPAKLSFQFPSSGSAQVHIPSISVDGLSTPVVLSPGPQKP
# Procedure, shortened: as §1
# [3] = target: T3, GABPA (Homo sapiens, UniProt Q06546 1-454); conditions: protein: recombinant; tags: N-terminal GST; dsDNA, one strand shown
# T3 sequence: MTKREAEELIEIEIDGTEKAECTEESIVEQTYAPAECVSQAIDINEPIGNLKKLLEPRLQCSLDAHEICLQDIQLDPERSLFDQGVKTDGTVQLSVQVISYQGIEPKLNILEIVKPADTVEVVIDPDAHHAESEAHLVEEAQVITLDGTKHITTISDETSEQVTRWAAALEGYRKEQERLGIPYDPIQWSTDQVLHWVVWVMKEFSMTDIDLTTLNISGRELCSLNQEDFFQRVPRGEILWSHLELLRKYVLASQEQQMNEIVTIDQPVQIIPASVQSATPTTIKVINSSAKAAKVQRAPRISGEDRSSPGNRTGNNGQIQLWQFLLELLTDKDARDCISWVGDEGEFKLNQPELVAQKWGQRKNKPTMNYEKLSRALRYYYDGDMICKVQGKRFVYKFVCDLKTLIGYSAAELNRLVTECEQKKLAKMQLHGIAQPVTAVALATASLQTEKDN
# Procedure, shortened: as §1
# [4] = target: T4, ERG (Homo sapiens, UniProt P11308 1-479); conditions: protein: recombinant; tags: N-terminal GST; dsDNA, one strand shown
# T4 sequence: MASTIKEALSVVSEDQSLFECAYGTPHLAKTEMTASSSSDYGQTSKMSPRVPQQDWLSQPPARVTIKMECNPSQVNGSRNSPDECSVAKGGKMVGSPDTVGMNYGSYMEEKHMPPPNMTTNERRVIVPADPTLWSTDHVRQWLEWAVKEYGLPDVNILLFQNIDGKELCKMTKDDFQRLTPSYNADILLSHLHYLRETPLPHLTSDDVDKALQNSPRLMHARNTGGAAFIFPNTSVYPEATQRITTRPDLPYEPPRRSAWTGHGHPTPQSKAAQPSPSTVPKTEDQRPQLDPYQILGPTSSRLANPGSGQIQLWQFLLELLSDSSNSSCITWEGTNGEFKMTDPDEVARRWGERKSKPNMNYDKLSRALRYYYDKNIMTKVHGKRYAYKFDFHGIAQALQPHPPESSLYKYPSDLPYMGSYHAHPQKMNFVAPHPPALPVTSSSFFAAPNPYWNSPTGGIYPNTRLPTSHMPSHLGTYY
# Procedure, shortened: as §1
# [5] = target: ELF1 (Homo sapiens, UniProt P32519 1-619); conditions: protein: recombinant; tags: N-terminal GST; dsDNA, one strand shown
# Procedure, shortened: as §1
# [6] = target: T5, EHF (Homo sapiens, UniProt Q9NZC4 1-300); conditions: protein: recombinant; tags: N-terminal GST; dsDNA, one strand shown
# T5 sequence: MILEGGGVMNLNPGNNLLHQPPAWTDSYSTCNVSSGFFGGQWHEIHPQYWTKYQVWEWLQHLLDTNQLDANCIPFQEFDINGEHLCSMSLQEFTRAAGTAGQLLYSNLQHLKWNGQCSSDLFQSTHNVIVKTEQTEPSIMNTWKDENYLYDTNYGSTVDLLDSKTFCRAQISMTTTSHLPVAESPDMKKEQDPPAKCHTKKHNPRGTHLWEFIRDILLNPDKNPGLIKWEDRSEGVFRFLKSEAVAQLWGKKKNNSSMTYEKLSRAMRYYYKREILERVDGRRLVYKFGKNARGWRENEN
# Procedure, shortened: as §1
# [7] = target: SPI1 (Homo sapiens, UniProt P17947 1-270); conditions: protein: recombinant; tags: N-terminal GST; dsDNA, one strand shown
# Procedure, shortened: as §1
# [8] = target: SPIB (Homo sapiens, UniProt Q01892 1-262); conditions: protein: recombinant; tags: N-terminal GST; dsDNA, one strand shown
# Procedure, shortened: as §1
# [9] = target: T6, ELK3 (Homo sapiens, UniProt P41970 1-407); conditions: protein: recombinant; tags: N-terminal GST; dsDNA, one strand shown
# T6 sequence: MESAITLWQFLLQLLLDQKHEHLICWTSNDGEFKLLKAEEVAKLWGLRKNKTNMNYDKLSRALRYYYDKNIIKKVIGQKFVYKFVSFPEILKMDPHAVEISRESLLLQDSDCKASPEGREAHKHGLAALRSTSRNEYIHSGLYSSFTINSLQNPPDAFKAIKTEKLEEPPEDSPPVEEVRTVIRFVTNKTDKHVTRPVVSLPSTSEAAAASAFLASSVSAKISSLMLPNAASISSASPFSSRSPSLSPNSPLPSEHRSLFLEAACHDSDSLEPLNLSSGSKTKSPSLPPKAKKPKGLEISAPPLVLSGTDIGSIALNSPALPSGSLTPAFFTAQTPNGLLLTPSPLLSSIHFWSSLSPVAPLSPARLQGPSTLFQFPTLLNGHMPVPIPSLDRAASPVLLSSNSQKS
# Procedure, shortened: as §1
# [10] = target: T7, FEV (Homo sapiens, UniProt Q99581 1-238); conditions: protein: recombinant; tags: N-terminal GST; dsDNA, one strand shown
# T7 sequence: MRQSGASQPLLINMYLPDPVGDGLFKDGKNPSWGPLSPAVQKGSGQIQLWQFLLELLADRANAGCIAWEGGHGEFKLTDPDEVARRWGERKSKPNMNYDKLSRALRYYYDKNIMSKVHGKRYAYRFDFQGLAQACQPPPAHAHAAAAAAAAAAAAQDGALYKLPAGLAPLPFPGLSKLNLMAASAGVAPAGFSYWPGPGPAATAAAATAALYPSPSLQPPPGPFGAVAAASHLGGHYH
# Procedure, shortened: as §1
# [11] = target: ETV5 (Homo sapiens, UniProt P41161 1-510); conditions: protein: recombinant; tags: N-terminal GST; dsDNA, one strand shown
# Procedure, shortened: as §1
# [12] = target: HSF1 (Homo sapiens, UniProt Q00613 1-529); conditions: protein: recombinant; tags: N-terminal GST; chain copies: 3; dsDNA, one strand shown
# Procedure, shortened: as §1
# [13] = target: T8, SPIC (Homo sapiens, UniProt Q8N5J4 1-248); conditions: protein: recombinant; tags: N-terminal GST; dsDNA, one strand shown
# T8 sequence: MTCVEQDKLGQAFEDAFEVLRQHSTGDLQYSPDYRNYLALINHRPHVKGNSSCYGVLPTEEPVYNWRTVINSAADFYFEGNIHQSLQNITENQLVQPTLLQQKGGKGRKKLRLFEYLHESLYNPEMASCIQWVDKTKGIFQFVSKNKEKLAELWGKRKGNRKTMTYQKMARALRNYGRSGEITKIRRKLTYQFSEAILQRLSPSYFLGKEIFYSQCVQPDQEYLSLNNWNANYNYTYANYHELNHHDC
# Procedure, shortened: as §1
# [14] = target: ELF4 (Homo sapiens, UniProt Q99607 1-663); conditions: protein: recombinant; tags: N-terminal GST; dsDNA, one strand shown
# Procedure, shortened: as §1
# [15] = target: T9, ELK4 (Homo sapiens, UniProt P28324-2 1-405); conditions: protein: recombinant; tags: N-terminal GST; dsDNA, one strand shown
# T9 sequence: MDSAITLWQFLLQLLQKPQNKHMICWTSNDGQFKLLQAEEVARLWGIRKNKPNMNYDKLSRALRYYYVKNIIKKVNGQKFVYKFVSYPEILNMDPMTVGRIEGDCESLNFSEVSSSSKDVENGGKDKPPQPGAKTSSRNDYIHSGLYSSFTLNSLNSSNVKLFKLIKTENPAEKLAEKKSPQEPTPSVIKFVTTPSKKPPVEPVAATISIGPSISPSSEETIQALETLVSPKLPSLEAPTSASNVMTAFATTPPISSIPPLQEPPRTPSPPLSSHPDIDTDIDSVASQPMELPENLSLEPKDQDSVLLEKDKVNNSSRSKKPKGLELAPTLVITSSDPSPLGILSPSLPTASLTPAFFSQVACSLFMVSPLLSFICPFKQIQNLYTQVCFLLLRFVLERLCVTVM
# Procedure, shortened: as §1
# [16] = target: T10, ETV2 (Homo sapiens, UniProt O00321 1-342); conditions: protein: recombinant; tags: N-terminal GST; dsDNA, one strand shown
# T10 sequence: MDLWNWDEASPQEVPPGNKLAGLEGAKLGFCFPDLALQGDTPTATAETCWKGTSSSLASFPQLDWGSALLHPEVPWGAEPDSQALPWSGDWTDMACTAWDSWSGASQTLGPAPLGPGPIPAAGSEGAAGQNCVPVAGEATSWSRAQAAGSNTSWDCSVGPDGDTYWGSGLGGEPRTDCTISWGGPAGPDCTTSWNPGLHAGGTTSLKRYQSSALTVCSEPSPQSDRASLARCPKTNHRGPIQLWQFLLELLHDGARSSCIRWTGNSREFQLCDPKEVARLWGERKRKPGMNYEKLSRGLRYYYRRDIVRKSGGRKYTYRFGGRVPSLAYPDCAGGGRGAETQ
# Procedure, shortened: as §1
# [17] = target: T11, ELF3 (Homo sapiens, UniProt P78545 1-371); conditions: protein: recombinant; tags: N-terminal GST; dsDNA, one strand shown
# T11 sequence: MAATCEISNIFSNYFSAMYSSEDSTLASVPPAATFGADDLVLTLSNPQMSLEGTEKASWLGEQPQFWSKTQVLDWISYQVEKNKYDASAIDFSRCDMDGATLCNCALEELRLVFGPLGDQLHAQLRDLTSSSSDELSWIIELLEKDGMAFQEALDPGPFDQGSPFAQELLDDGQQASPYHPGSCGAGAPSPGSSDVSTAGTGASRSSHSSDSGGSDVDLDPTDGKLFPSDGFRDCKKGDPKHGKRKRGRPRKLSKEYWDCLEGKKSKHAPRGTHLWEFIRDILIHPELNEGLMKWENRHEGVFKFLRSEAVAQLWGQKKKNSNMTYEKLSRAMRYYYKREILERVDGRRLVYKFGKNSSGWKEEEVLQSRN
# Procedure, shortened: as §1
# [18] = target: CRX (Homo sapiens, UniProt O43186 1-299); conditions: protein: recombinant; tags: N-terminal GST; dsDNA, one strand shown
# Procedure, shortened: as §1
# [19] = target: ETV1 (Homo sapiens, UniProt P50549 1-477); conditions: protein: recombinant; tags: N-terminal GST; dsDNA, one strand shown
# Procedure, shortened: as §1
# ELF1, sequence (P32519 whole entry): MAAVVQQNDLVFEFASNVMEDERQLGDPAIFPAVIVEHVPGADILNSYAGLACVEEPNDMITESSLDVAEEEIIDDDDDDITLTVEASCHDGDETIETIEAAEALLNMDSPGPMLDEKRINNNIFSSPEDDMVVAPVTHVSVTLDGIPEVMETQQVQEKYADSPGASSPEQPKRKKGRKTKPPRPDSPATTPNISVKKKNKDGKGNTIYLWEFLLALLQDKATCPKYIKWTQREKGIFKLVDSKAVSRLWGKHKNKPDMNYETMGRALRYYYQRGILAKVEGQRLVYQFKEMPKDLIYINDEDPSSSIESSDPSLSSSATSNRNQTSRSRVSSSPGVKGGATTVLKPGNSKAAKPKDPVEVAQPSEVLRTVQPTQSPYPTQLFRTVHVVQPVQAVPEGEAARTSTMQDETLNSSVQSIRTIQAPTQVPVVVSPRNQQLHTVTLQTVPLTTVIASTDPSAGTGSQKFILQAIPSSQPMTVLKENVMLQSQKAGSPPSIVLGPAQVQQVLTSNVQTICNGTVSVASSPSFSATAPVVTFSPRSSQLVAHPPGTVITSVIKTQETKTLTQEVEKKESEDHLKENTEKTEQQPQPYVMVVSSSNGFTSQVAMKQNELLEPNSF
# ETV5, sequence (P41161 whole entry): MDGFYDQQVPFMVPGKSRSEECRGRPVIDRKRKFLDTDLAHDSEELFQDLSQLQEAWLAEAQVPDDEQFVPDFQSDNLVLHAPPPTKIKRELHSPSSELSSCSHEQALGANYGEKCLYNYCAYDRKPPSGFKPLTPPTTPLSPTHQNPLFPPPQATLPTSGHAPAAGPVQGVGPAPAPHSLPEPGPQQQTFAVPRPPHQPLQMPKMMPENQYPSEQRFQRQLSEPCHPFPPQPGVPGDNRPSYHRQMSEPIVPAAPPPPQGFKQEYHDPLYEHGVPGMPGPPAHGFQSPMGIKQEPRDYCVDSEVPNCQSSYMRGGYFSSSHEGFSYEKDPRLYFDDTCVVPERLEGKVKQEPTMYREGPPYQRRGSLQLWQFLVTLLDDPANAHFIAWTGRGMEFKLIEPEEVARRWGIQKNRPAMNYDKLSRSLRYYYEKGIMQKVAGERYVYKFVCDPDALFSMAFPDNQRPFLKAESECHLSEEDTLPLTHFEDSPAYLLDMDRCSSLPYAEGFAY
# SPIB, sequence (Q01892 whole entry): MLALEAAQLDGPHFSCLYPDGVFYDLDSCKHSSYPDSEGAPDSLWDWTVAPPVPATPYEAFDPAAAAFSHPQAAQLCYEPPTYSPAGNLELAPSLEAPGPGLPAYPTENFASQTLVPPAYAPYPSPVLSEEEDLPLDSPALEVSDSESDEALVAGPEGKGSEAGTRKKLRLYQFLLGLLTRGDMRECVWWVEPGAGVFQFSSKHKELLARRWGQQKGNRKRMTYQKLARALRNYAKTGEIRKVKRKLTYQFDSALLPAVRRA
# ETV1, sequence (P50549 whole entry): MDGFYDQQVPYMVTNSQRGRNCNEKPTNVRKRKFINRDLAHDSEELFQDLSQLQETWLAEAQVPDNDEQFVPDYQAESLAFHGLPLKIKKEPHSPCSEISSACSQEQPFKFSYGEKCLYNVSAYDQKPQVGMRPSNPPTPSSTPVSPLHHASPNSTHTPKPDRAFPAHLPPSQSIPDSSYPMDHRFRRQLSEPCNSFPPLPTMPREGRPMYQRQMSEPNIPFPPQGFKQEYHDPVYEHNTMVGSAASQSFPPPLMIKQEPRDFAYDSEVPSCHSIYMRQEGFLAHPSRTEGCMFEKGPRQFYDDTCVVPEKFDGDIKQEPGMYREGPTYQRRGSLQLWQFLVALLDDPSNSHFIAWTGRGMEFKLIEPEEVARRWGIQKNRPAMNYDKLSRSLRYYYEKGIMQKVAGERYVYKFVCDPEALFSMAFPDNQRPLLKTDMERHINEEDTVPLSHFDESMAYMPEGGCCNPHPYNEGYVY
# CRX, sequence (O43186 whole entry): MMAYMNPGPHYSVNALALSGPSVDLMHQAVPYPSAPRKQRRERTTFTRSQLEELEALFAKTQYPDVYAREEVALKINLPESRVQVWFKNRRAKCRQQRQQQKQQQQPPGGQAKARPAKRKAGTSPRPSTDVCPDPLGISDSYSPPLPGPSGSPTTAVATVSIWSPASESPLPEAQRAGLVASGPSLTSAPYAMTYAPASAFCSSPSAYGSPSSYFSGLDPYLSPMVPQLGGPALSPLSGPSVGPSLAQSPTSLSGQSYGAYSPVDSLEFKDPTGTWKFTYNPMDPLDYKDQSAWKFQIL
# HSF1, sequence (Q00613 whole entry): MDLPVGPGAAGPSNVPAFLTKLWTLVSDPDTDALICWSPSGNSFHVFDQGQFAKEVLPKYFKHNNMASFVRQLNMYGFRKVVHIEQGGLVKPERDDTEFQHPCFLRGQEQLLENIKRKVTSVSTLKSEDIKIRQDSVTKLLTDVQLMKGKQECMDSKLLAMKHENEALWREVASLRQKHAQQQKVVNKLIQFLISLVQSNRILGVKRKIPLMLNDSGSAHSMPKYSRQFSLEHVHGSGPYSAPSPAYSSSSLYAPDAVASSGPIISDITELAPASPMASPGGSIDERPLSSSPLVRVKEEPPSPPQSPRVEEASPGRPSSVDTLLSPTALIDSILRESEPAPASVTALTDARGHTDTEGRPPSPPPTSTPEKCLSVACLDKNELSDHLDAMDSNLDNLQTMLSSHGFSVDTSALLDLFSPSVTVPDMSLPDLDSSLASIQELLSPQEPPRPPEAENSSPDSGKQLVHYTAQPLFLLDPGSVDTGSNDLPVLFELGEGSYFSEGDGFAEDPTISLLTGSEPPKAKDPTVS
# ELF4, sequence (Q99607 whole entry): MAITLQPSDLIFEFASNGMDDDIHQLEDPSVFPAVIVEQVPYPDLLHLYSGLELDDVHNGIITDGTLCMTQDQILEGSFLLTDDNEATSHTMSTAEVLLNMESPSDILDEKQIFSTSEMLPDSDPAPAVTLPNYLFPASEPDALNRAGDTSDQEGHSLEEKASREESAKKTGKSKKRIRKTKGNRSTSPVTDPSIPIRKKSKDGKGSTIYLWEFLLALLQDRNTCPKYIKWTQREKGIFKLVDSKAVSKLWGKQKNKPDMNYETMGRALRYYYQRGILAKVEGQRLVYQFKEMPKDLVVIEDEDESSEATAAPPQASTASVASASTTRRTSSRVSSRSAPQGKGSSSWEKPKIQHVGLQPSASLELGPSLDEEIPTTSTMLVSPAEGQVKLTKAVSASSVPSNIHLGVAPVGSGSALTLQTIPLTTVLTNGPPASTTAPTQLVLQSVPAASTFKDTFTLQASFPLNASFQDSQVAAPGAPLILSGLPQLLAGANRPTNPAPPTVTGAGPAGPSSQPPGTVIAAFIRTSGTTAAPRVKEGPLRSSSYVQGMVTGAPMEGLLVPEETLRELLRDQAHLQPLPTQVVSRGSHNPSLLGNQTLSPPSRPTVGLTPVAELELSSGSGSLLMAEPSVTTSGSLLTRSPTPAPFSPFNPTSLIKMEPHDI
sequence,measurement,setting,value
GAACAA,binding signal,[1],"1.17 fold enrichment (6-mer frequency, TF over GST control)"
same,binding signal,[2],"1.13 fold enrichment (6-mer frequency, TF over GST control)"
same,binding signal,[3],"1.16 fold enrichment (6-mer frequency, TF over GST control)"
same,binding signal,[4],"1.14 fold enrichment (6-mer frequency, TF over GST control)"
same,binding signal,[5],"1.22 fold enrichment (6-mer frequency, TF over GST control)"
same,binding signal,[6],"1.22 fold enrichment (6-mer frequency, TF over GST control)"
same,binding signal,[7],"1.15 fold enrichment (6-mer frequency, TF over GST control)"
same,binding signal,[8],"1.24 fold enrichment (6-mer frequency, TF over GST control)"
same,binding signal,[9],"1.2 fold enrichment (6-mer frequency, TF over GST control)"
same,binding signal,[10],"1.11 fold enrichment (6-mer frequency, TF over GST control)"
same,binding signal,[11],"1.18 fold enrichment (6-mer frequency, TF over GST control)"
same,binding signal,[12],"1.5 fold enrichment (6-mer frequency, TF over GST control)"
same,binding signal,[13],"1.23 fold enrichment (6-mer frequency, TF over GST control)"
same,binding signal,[14],"1.2 fold enrichment (6-mer frequency, TF over GST control)"
same,binding signal,[15],"1.16 fold enrichment (6-mer frequency, TF over GST control)"
same,binding signal,[16],"1.28 fold enrichment (6-mer frequency, TF over GST control)"
same,binding signal,[17],"1.22 fold enrichment (6-mer frequency, TF over GST control)"
same,binding signal,[18],"1.06 fold enrichment (6-mer frequency, TF over GST control)"
same,binding signal,[19],"1.21 fold enrichment (6-mer frequency, TF over GST control)"
